# Measured values published in PubChem BioAssay AID624300 (Southern Research Specialized Biocontainment Screening …, 2012).
# The whole screen tested about 2,400 compounds, of which about 360 (15%) were called active.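 The calls were made as follows: active = viability falls under 70% at one or more tested concentrations, taken as toxicity; inactive = viability stays over 70% at every dose.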 A selection follows. Potency and affinity values are given separately.
# Assay: viability loss in HeLa cells – cytotoxicity control for MgcRacGAP inhibitor project, dose response (AID 624300);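 also: 100% = median of untreated control wells on the same plate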
# Conditions: CellTiter-Glo luminescence, 24 h; series mostly up to 100 µM; viability: at the top concentration
row,SMILES,viability
1,CCOc1cc(/C=N/n2cnnc2)ccc1O,99.9% (inactive)
2,CC1CCC/C(=C\Nc2ccc(O)cc2)C1=O (stereo not drawn),106% (inactive)
3,CCOCCCNC(=O)CN1CCN(c2ccc(F)cc2)CC1,96.4% (inactive)
4,CC(C)=C(NC(=O)c1ccccc1)C(=O)N/N=C/c1ccc(O)cc1,104% (inactive)
5,O=C(NN=Cc1ccc(O)cc1)c1ccccc1NS(=O)(=O)c1cccs1,93.7% (inactive)
6,C=CCc1cc(Cl)ccc1OCCNCCN1CCOCC1,101% (inactive)
7,CCCS(=O)(=O)N1CCN(C2Cc3ccccc3C2)CC1,106% (inactive)
8,C=CCOC(=O)c1cc(-c2ccc(/C=C3\C(=O)NC(=O)C(C#N)=C3C)o2)ccc1Cl,85.3% (inactive)
9,CCN1CCN(CC(=O)Nc2cc(C(F)(F)F)ccc2OCCOC)CC1,99.1% (inactive)
10,COCCNC(=O)Cn1cc(/C=N/NC(=O)c2ccc(Oc3ccc(O)cc3)cc2)c2ccccc21,104% (inactive)
11,CCOc1cc(-c2nc3ccccc3s2)ccc1O,87.2% (inactive)
12,CCOc1cc(/C=N/n2c(C)nnc2C)ccc1O,101% (inactive)
13,NCC[C@H](O)C(=O)N[C@@H]1C[C@H](N)[C@@H](O[C@H]2O[C@H](CN)[C@@H](O)[C@H](O)[C@H]2O)[C@H](O)[C@H]1O[C@H]1O[C@H](CO)[C@@H](O)[C@H](N)[C@H]1O,104% (inactive)
14,CSCc1ccc(C(=O)N2CCCC(Nc3ccc4c(c3)OCCO4)C2)o1 (stereo not drawn),100% (inactive)
15,Cc1ccccc1N1C(S)=C(C#N)C(=O)NC12CCCCC2,103% (inactive)
16,C/C(=N\Nc1cccc2cccnc12)c1ccc[nH]1,96.6% (inactive)
17,COc1ccc(CN2CCN(Cc3ccco3)CC2)cc1OC,93.6% (inactive)
18,O=C1C(=Cc2ccco2)CCC1=Cc1ccco1,99.7% (inactive)
19,CCN(CC)c1ccc(NC(=O)CCN2C(=O)c3ccccc3S2(=O)=O)c(C)c1,105% (inactive)
20,Nc1cc(C(F)(F)F)ccc1N1CCOCC1,96.6% (inactive)
21,CCc1ccccc1NC(=S)NCC1CCN(c2ccc(OC)cc2)C1 (stereo not drawn),95% (inactive)
22,Nc1ccc2nc(Cc3ccccc3)[nH]c2c1,115% (inactive)
23,Nc1ccc2c(c1)[nH]c(=O)c1cc(N)ccc12,93.6% (inactive)
24,O=C(c1ccc(Cl)c(S(=O)(=O)N2CCCCCC2)c1)N1CCN(c2ccc(O)cc2)CC1,87% (inactive)

row,SMILES,viability
1,CCN(CC)S(=O)(=O)c1ccc(N/N=C/c2ccc(O)cc2)nc1,95.9% (inactive)
2,CSc1nc(C)c2c(n1)N(c1ccc(O)cc1)CC2,103% (inactive)
3,CCN1CCN(c2ccc(N=Cc3ccccc3O)cc2)CC1,101% (inactive)
4,CC(=O)c1c(C)c(C)c2n1CCn1c(C)ccc1-2,96.3% (inactive)
5,CN1C(=O)/C(=C/c2ccc(C(=O)Nc3ccc(O)cc3C(=O)O)cc2)SC1=S,103% (inactive)
6,CCN=C1S/C(=C\c2ccc(O)c(OCC)c2)C(=O)N1CC,101% (inactive)
7,Cc1ccc(NCCCCO)cc1C,95.5% (inactive)
8,O=c1cc(-c2ccc(O)c(O)c2)oc2cc(O)c([C@@H]3O[C@H](CO)[C@@H](O)[C@H](O)[C@H]3O)c(O)c12,84.2% (inactive)
9,C/C(=N\NC(=O)c1cccc(N/N=C(\C)c2cc(O)ccc2O)c1)c1cc(O)ccc1O,86% (inactive)
10,Cn1c(=O)[nH]c(NCCc2ccc(O)cc2)c([N+](=O)[O-])c1=O,106% (inactive)
11,CC(=O)C1=C(O)C(=O)N(c2ccc(O)cc2)C1c1ccccc1[N+](=O)[O-] (stereo not drawn),93% (inactive)
12,COc1cc(/C=N/NC(=O)c2cc[n+]([O-])cc2)ccc1O,102% (inactive)
13,O=C1C=CC(=O)N1c1ccccc1N1C(=O)C=CC1=O,114% (inactive)
14,CCS(=O)(=O)c1ccc2oc(=O)c(/C=C(\O)c3ccc(Cl)cc3)nc2c1,99.4% (inactive)
15,CN(C)CCCC1Sc2ccccc2Sc2ccccc21 (stereo not drawn),113% (inactive)
16,Nc1cc([N+](=O)[O-])ccc1Nc1ccc(O)cc1,91.9% (inactive)
17,Cc1ccc(-n2c(=S)[nH]c3sc4c(c3c2=O)CCC4)cc1,80.5% (inactive)
18,COc1cc(/C(C)=N\NC(=O)CSc2nc3ccccc3n2C)ccc1O,102% (inactive)
19,CCN1CCN(CC(=O)Nc2nc3ccc(OC)cc3s2)CC1,88.7% (inactive)
20,CCC(=O)N1CCc2cc(S(=O)(=O)CCC(=O)NCc3ccc(C)cc3)ccc21,97.8% (inactive)
21,CCOc1ccc(CN2CCN(Cc3c[nH]c4ccccc34)CC2)cc1,93.4% (inactive)
22,O=C(CCc1c[nH]c2ccccc12)NCCc1ccc(O)cc1,101% (inactive)
23,Nc1nc2cc(S(=O)(=O)NC3=NCCCCC3)ccc2s1,99.8% (inactive)
24,Nc1nc(N)c2[nH]c(=S)[nH]c2n1,90.9% (inactive)

row,SMILES,viability
1,CN(CC(=O)NCc1ccncc1)S(=O)(=O)c1ccc(Cl)cc1,96.8% (inactive)
2,COC(=O)c1[nH]c2ccc(C)cc2c1NC(=O)Oc1ccccc1,92.6% (inactive)
3,O=[N+]([O-])c1ccccc1OCCNCc1ccccc1,96.5% (inactive)
4,Nc1ccc(OCCc2ccccc2)cc1,108% (inactive)
5,CC(C)[C@H](N[C@@H](C)c1ccccc1)c1c(O)ccc2ccccc12,97.3% (inactive)
6,COc1cccc(OC)c1OCCNC(C)(C)C,100% (inactive)
7,CCn1c(-c2ccccc2)csc1=Nc1ccc(O)cc1,98.7% (inactive)
8,O=c1[nH][nH]cc1C=Nc1cc(Cl)ccc1O,95.4% (inactive)
9,CN(C)/C=C1\NC(=S)N(c2ccccc2)C1=O,99.2% (inactive)
10,CCc1ccc(NC(=O)CNCc2ccc(OC)c(OC)c2)cc1,105% (inactive)
11,CCOc1ccccc1/C=c1\sc2ncnn2c1=O,91.7% (inactive)
12,Cn1c(=O)[nH]c(N)c(Br)c1=O,105% (inactive)
13,O=C(COc1ccccc1)NCC(=O)N/N=C/c1ccc(O)cc1O,103% (inactive)
14,O=Nc1ccc(NOC(=O)c2ccccc2)cc1,99.9% (inactive)
15,Nc1ccc2c(c1)Nc1ccccc1CC2,97.6% (inactive)
16,CCN1CCN(CCOc2ccccc2OCc2ccccc2)CC1,97.9% (inactive)
17,COc1cc(/C=N/NC(=O)C(C)n2nnc3ccccc32)ccc1O (stereo not drawn),107% (inactive)
18,Oc1ccc(/C=N/Nc2ncc(Cl)cc2Cl)cc1,107% (inactive)
19,COc1cc(/C=N/Nc2nc(C)cc(C)n2)ccc1O,104% (inactive)
20,COc1cc(/C=N/Nc2nc(N3CCCC3)nc(N3CCCC3)n2)ccc1O,89.4% (inactive)
21,COc1cc(/C=N/Nc2ccc(C(=O)O)cc2)ccc1O,92.5% (inactive)
22,Oc1ccc(/C=N/Nc2ncnc3nc[nH]c23)cc1,99.2% (inactive)
23,O=C(O)C1CCCCC1C(=O)Nc1ccc(S(=O)(=O)N2CCOCC2)cc1 (stereo not drawn),107% (inactive)
24,Cc1ccn2c(=S)[nH]nc2c1,106% (inactive)

row,SMILES,viability
1,Oc1cc(Br)ccc1C=Nc1ccc(N2CCCCC2)cc1,95.8% (inactive)
2,COc1ccccc1CNCC(=O)Nc1ccc(N(C)C)cc1,100% (inactive)
3,O=C(N/N=C/c1ccc(O)cc1)Nc1cccc2nsnc12,84.8% (inactive)
4,Cc1csc(=O)n1CC(=O)OC(C)C(=O)Nc1ccc(N(C)C)cc1 (stereo not drawn),106% (inactive)
5,CCN(Cc1ccccc1)c1ccc(/C=N/N2CCOCC2)cc1,101% (inactive)
6,C=CCn1c(SCC(=O)Nc2ccc(O)cc2)nc2sc(CC)cc2c1=O,92.4% (inactive)
7,Brc1ccccc1OCCCCCN1CCOCC1,95% (inactive)
8,C=CCNC(=O)CN1CCN(C(c2ccccc2)c2ccccc2)CC1,96.1% (inactive)
9,COc1ccc(NC2CCCN(C(=O)c3ccc(C(C)=O)s3)C2)cc1 (stereo not drawn),108% (inactive)
10,CN=c1scc(C)n1/N=C/c1ccc(O)cc1,104% (inactive)
11,Cc1cc(Br)cc(C=Nc2ccc(N3CCOCC3)cc2)c1O,108% (inactive)
12,O=C(c1cccc(Cl)c1)N1CCN(C2CCCCC2)CC1,98.8% (inactive)
13,Cc1c(Cl)cccc1NC(=S)Nc1ccc2[nH]c(=O)[nH]c2c1,103% (inactive)
14,Cc1ccc(OCCN2CCN(C)CC2)c([N+](=O)[O-])c1,93.3% (inactive)
15,O=C(CSc1nnnn1C1CC1)N1CCN(c2ccc(O)cc2)CC1,104% (inactive)
16,CCC(C)N1CCN(C(=O)c2cccs2)CC1 (stereo not drawn),103% (inactive)
17,O=c1oc2ccccc2cc1-c1csc(Nc2ccc(O)cc2)n1,100% (inactive)
18,Oc1ccc(Nc2ncnc3c2oc2ccccc23)cc1,93.6% (inactive)
19,OC1CNc2c(ccc3ccccc23)C1 (stereo not drawn),99.1% (inactive)
20,OCCN1CCN(Cc2ccc3ccccc3c2)CC1,99.5% (inactive)
21,CC(CCN1CCN(CCO)CC1)c1ccccc1 (stereo not drawn),100% (inactive)
22,COc1ccc(OCCOCCN2CCN(C)CC2)cc1,109% (inactive)
23,O=[N+]([O-])c1ccc(N2CCN(CCOCCO)CC2)c([N+](=O)[O-])c1,92.2% (inactive)
24,COc1ccc(O)c(/C=N/NC(=O)c2c(C)nnn2-c2nonc2N)c1,91% (inactive)

row,SMILES,viability
1,c1ccc(CC2CCN(Cc3ccccn3)CC2)cc1,95.7% (inactive)
2,CCC1(c2ccccc2)NC(=O)N(CC(=O)Nc2ccc(N3CCCC3)cc2C)C1=O (stereo not drawn),91.3% (inactive)
3,CCOC(=O)c1c(C)[nH]c(C(=O)CN2CCN(CC)CC2)c1C,99.3% (inactive)
4,CCOC(=O)C1=C(C)Nc2ccc(C)cc2S1,94.1% (inactive)
5,COC(=O)c1cc(NCc2cccs2)ccc1N1CCOCC1,96% (inactive)
6,COc1cc(CNc2ccc3[nH]c(=O)[nH]c3c2)ccc1OCc1ccccc1,108% (inactive)
7,COc1cc(CNc2ccc(N3CCN(C(C)=O)CC3)cc2)ccc1OCc1ccccc1,89% (inactive)
8,O=C(N/N=C/c1ccc(O)c2ccccc12)c1cccnc1,96.2% (inactive)
9,Cc1nc(N)sc1-c1ccccc1,94.9% (inactive)
10,COc1cc(Br)c(CNc2cc(C)ccc2C)cc1OC,87.7% (inactive)
11,COc1ccccc1/C=C1/C(=O)N(c2ccccc2)N=C1C,103% (inactive)
12,CC1=NN(c2ccc(C(=O)O)cc2)C(=O)/C1=C\c1ccc(OC(=O)c2cccs2)cc1,94.7% (inactive)
13,Cc1c(N2C(=O)/C(=C\c3ccc(N(C)C)cc3)N(C)C2=S)c(=O)n(-c2ccccc2)n1C,83.4% (inactive)
14,CC1=NN(c2cccc(C(=O)O)c2)C(=O)/C1=C\C=C\c1ccco1,94.4% (inactive)
15,Cc1ccc(N2C(S)=C(C#N)C(=O)NC2c2ccco2)cc1 (stereo not drawn),98.9% (inactive)
16,CCOc1cc(/C=N/NC(=O)C(=O)N2CCCC2)ccc1O,104% (inactive)
17,Oc1ccc2ccccc2c1Br,94.4% (inactive)
18,CC[n+]1c(/C=C/N(C)c2ccccc2)oc2ccc(Cl)cc21,95.9% (inactive)
19,CC(=O)N1CCN(c2ccc(NCc3ccco3)cc2)CC1,106% (inactive)
20,CCN(CC)c1ccc(/C=C2\C(=O)c3ccc(C(=O)O)cc3C2=O)cc1,101% (inactive)
21,O=C(O)c1ccc(COc2ccccc2C=C2C(=O)c3ccccc3C2=O)cc1,98.2% (inactive)
22,Cc1cc(-c2n[nH]c(=S)n2/N=C/c2ccccc2[N+](=O)[O-])n[nH]1,106% (inactive)
